Inconclusive results are not listed. Calls of active or inactive are those of the source. Unless noted, calls come from the whole dose curve.

Potency data for eight compounds are collected here from PubChem BioAssay (Tox21).

A short description of assay [1]: Nuclear factor erythroid 2-related factor 2/antioxidant responsive element (Nrf2/ARE) small molecule agonists: qHTS cell viability counter screen in human keratinocytes (AID 1919968; active = well fitted curve in the direction sought with a large enough effect in the repeat runs; an effect the other way counts as inactive or inconclusive; note: nearly all actives have a fitted effect of over 55% in size; note: potency is the fitted concentration of half-maximal effect). The procedure, abridged: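 Stably transfected HaCaT (KeratinoSens), 1,500/well. Test agents in DMSO were applied for 23 h, 37 C/5% CO2. CellTiter-Fluor was incubated 1 h before the fluorescence read.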

For assay [2], the target named is Gonadotropin-releasing hormone receptor (Homo sapiens) (UniProt P30968). Kind of assay: Human gonadotropin-releasing hormone receptor (GnRHR) small molecule agonists, calcium flux assay in GnRHR-HEK293 cells (AID 1920063). Note: nearly all actives have a fitted effect of over 35% in size. The procedure, abridged: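 Stable human GnRHR HEK293 line. 18 h plating, then calcium dye for 1 h at 37 C. Agonist-mode compound addition from DMSO stocks; fluorescence monitored 3 min.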
(A change in cytosolic calcium serves as a functional read-out for many receptors and channels.)

For assay [3], the target named is KiSS-1 receptor (Homo sapiens) (UniProt Q969F8). Description: Human kisspeptin (KISS1R) small molecule agonists, calcium flux assay in KISS1R-HEK293 cells (AID 1920064; active = well fitted curve in the direction sought with a large enough effect in the repeat runs; an effect the other way counts as inactive or inconclusive). A digest of the protocol:
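After overnight (18 h) culture at 37 C/5% CO2, human KISS1R-HEK293 cells received calcium dye for 1 h, then test compound; emission at 540 nm (excitation 480 nm) was tracked for 3 min.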

Assay [4] in a line: G protein-coupled receptor (GPCR) small molecule agonists, calcium flux assay: HEK293 wild type cell line counter screen (AID 1920065). A digest of the protocol: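 Following 18 h incubation at 37 C/5% CO2, plates got calcium dye for 1 h; compounds, ATP or DMSO were then pinned in and fluorescence followed kinetically (480/540 nm).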
Assay [5] is described as follows: p53 small molecule agonists, cell-based qHTS assay with human liver microsomes (AID 1963577).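 Note: p53 response element beta-lactamase reporter cells with liver microsomes plus NADPH.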 The procedure, abridged:
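Steps: plate p53RE-bla cells, incubate 5 h at 37 C; add compound in DMSO; add microsomes (0.5 mg/mL final) and NADPH (0.5 mg/mL final); incubate 16 h at 37 C; add LiveBLAzer, 2 h RT; read fluorescence.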

Assay [6] in a line: p53 small molecule agonists, cell-based qHTS assay with rat liver microsomes (AID 1963578). A digest of the protocol:
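Metabolic activation is supplied by rat liver microsomes with NADPH (each 0.5 mg/mL final). p53RE-bla cells incubate with compound 16 h at 37 C; reporter activity is measured by LiveBLAzer fluorescence.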
(In general: Quantitative high-throughput screening tests each substance at several concentrations.)

A short description of assay [7]: p53 small molecule agonists, cell-based qHTS assay with human liver microsomes: qHTS cell viability counter screen (AID 1963579). Note: nearly all actives have a fitted effect of over 45% in size. Note: potency is the fitted concentration of half-maximal effect. A digest of the protocol:
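After the 460/530 nm beta-lactamase read, CellTiter-Glo was added to the same wells and luminescence measured after 30 min at room temperature, giving viability of p53RE-bla cells treated 16 h with compounds plus microsomes and NADPH.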

The nature of assay [8]: p53 small molecule agonists, cell-based qHTS assay with rat liver microsomes: qHTS cell viability counter screen (AID 1963580). Note: nearly all actives have a fitted effect of over 45% in size. Note: potency is the fitted concentration of half-maximal effect. The procedure, abridged: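 Cytotoxicity counter screen: intracellular ATP read by CellTiter-Glo luminescence in the p53 reporter wells. HCT-116 p53RE-bla cells were treated for 16 h at 37 C alongside rat liver microsomes and NADPH, each 0.5 mg/mL final.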

The nature of assay [9]: p53 small molecule agonists, cell-based qHTS assay (AID 1963582; active = well fitted activation curve with a large enough effect in the signal ratio in the repeat runs, not every such curve was filed as active; the % refers to the signal ratio). The procedure, abridged: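 Measured: fluorescence from cleaved LiveBLAzer substrate. System: p53RE-bla cells, 16 h compound treatment at 37 C, 2 h substrate step at room temperature.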
In assay [10] the target is 5-hydroxytryptamine receptor 2A (Homo sapiens) (UniProt P28223). Kind of assay: 5-hydroxytryptamine receptor 2A (HTR2A) small molecule agonists, cell-based qHTS assay (AID 1963587). Note: nearly all actives have a fitted effect of over 30% in size. Note: potency is the fitted concentration of half-maximal effect. A digest of the protocol:
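Kinetic calcium-flux fluorescence (2 min, 1 sec intervals) after compound addition in agonist mode. HTR2A-CHO cells were cultured 18 h, then dye-loaded 1 h at 37 C.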

The target of assay [11] is Muscarinic acetylcholine receptor M1 (Homo sapiens) (UniProt P11229). Description: Cholinergic receptor muscarinic 1 (CHRM1) small molecule antagonists, cell-based qHTS assay (AID 1963588). Note: nearly all actives have a fitted effect of over 40% in size. Note: potency is the fitted concentration of half-maximal effect. A digest of the protocol:
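Compounds were tested at 15 concentrations in three independent runs. Dye-loaded CHRM1-CHO cells were exposed 5 min at room temperature before stimulation by acetylcholine added at 50nM. Intracellular calcium was read kinetically on FDSS for 3 min.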

The target is the same in assay [12]. Kind of assay: Cholinergic receptor muscarinic 1 (CHRM1) small molecule agonists, cell-based qHTS assay (AID 1963589). Note: nearly all actives have a fitted effect of over 35% in size. The procedure, abridged:
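Kinetic fluorescence (1 s intervals) of calcium-sensitive dye in human M1 CHO cells after compound addition; cells pre-incubated 18 h at 37 C/5% CO2 and dye-loaded 1 h.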

The nature of assay [13]: cAMP Responsive Elements (CRE) small molecule agonists, cell-based qHTS assay (AID 1963590). The procedure, abridged:
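Test agents in DMSO were incubated 3 h at 37 C/5% CO2 with CRE-bla HEK 293T cells seeded 18 h earlier; LiveBLAzer B/G FRET substrate was added and read after 2 h at room temperature.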

A short description of assay [14]: cAMP Responsive Elements (CRE) small molecule antagonists, cell-based qHTS assay (AID 1963591; active = well fitted inhibition curve with a large enough effect in the signal ratio in the repeat runs, not every such curve was filed as active; the % refers to the signal ratio). The procedure, abridged: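 Reporter line CRE-bla HEK 293T in dialyzed-FBS DMEM; cells preincubated 18 h, treated 3 h with compound plus NKH477 (0.25 uM final); LiveBLAzer FRET, 2 h RT.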
The target in assay [15] is Beta-2 adrenergic receptor (Homo sapiens) (UniProt P07550). Description: Adrenergic beta2 receptor (ADRB2) small molecule antagonists, cell-based qHTS assay (AID 1963592). Note: series mostly up to about 92 µM; nearly all actives have a fitted effect of over 50% in size. A digest of the protocol:
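Assay format: CHO-ADRB2 cells, 18-20hr seeding at 37C/5% CO2, then compound plus 1nM isoproterenol agonist mix for 0.5hr RT. Homogeneous time-resolved fluorescence cAMP detection after 1hr, expressed as 665/615 nm ratio.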

The target is the same in assay [16]. Description: Adrenergic beta2 receptor (ADRB2) small molecule agonists, cell-based qHTS assay (AID 1963593).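 Note: CHO cells stably overexpressing human ADRB2.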 A digest of the protocol: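 CHO cells stably over-expressing ADRB2 were plated overnight at 37C, then dosed with compounds plus a stimulation mix containing 100uM IBMX and 25uM Ro-20-1724 for 0.5hr at room temperature. cAMP was measured by HTRF competition, 1hr.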

Assay [17] addresses D(2) dopamine receptor (Homo sapiens) (UniProt P14416). Description: Dopamine D2 receptor (DRD2) small molecule agonists, cell-based qHTS assay (AID 1963594). Note: nearly all actives have a fitted effect of over 35% in size. The procedure, abridged: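 cAMP accumulation in DRD2-HEK293 cells measured by HTRF after 1 h detection; compounds added 10 min before NKH477 (200nM […]) forskolin-analogue stimulation, 30 min at room temperature, with Ro20-1724 present at 0.1 mM final.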

Assay [18] has the same target. Kind of assay: Dopamine D2 receptor (DRD2) small molecule antagonists, cell-based qHTS assay (AID 1963595; active = well fitted inhibition curve with a large enough effect in the signal ratio in the repeat runs, with a control signal flat; the % refers to the signal ratio). The procedure, abridged:
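Cells were plated and grown for 24 h at 37 °C. Ro20-1724 (0.1 mM final) went in first, then compound for 10 min. NKH477 (200 nM) with quinpirole (12 nM) followed for 30 min at RT, then HTRF detection reagents for 1 h.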

Assay [19] is described as follows: p53 small molecule agonists, cell-based qHTS assay: qHTS cell viability counter screen (AID 1963581). Note: nearly all actives have a fitted effect of over 45% in size. Note: potency is the fitted concentration of half-maximal effect. A digest of the protocol: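 qHTS counter screen: 16 h compound exposure at 37 C of p53RE-bla HCT-116 cells (4,000 per well, seeded 5 h prior), cell viability by ATP luminescence.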
The target in assay [20] is 5-hydroxytryptamine receptor 2A (Homo sapiens) (UniProt P28223). Description: 5-hydroxytryptamine receptor 2A (HTR2A) small molecule antagonists, cell-based qHTS assay (AID 1963586). Note: nearly all actives have a fitted effect of over 45% in size. A digest of the protocol: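 CHO cells stably expressing human HTR2A were plated for 18 h at 37 C, then loaded with calcium dye for 1 h. Compounds were preincubated 5 min at room temperature before DOI (4 nM solution) was added. Kinetic fluorescence was read for 3 min.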
5-hydroxytryptamine receptor 2A (Homo sapiens), sequence (P28223 whole entry, looked up): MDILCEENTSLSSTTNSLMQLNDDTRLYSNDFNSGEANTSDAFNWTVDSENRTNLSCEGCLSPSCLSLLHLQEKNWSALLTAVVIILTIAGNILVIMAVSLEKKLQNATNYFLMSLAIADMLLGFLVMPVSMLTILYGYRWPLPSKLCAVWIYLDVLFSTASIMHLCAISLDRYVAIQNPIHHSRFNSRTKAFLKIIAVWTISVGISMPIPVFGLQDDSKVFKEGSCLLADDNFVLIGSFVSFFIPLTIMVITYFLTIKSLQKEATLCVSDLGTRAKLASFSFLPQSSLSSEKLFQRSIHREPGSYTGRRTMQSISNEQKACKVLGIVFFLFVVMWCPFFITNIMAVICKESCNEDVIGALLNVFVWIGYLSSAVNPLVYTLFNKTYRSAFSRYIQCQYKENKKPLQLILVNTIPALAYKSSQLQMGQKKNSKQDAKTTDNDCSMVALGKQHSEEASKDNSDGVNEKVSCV

KiSS-1 receptor (Homo sapiens), sequence (Q969F8 whole entry, looked up): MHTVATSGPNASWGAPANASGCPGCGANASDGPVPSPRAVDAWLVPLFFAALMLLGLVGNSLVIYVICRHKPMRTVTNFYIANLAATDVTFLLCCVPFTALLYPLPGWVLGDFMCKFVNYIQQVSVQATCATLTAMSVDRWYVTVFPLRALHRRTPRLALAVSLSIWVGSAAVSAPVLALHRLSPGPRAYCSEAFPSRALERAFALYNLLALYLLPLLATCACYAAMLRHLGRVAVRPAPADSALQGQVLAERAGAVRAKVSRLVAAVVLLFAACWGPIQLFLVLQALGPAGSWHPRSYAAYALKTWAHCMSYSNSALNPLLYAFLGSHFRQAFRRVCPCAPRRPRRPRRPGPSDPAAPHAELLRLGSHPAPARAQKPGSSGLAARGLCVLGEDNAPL
D(2) dopamine receptor (Homo sapiens), sequence (P14416 whole entry, looked up): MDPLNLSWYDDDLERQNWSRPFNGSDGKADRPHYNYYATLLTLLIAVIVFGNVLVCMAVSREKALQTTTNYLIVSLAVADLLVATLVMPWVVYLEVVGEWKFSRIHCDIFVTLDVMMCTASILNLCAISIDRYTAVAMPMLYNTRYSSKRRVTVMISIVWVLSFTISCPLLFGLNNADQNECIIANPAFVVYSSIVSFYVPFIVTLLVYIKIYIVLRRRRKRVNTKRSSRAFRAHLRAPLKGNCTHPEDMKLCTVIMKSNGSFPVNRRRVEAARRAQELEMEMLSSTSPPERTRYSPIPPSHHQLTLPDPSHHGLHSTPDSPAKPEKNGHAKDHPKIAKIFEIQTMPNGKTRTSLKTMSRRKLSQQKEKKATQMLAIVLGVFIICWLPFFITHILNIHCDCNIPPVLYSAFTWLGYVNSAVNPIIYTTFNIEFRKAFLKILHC
Beta-2 adrenergic receptor (Homo sapiens), sequence (P07550 whole entry, looked up): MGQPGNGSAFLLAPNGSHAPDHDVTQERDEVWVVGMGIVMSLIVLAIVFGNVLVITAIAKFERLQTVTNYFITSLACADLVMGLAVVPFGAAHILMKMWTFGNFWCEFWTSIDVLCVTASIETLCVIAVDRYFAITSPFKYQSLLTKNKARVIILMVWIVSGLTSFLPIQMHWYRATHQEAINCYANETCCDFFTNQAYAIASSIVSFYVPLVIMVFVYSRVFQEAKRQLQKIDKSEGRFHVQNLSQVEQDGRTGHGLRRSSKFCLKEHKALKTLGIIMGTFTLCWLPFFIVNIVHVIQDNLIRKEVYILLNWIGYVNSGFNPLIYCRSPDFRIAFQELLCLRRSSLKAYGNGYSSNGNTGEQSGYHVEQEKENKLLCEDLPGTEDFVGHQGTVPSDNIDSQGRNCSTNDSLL
Gonadotropin-releasing hormone receptor (Homo sapiens), sequence (P30968 whole entry, looked up): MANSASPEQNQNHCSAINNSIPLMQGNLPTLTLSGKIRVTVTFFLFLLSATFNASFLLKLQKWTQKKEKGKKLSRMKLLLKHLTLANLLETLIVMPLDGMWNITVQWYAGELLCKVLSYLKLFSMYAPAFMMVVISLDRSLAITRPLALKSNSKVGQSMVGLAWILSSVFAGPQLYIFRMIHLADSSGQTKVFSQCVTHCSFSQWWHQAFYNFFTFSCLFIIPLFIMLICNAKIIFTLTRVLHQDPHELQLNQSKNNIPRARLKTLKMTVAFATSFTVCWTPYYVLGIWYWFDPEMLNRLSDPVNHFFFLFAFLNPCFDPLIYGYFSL
Muscarinic acetylcholine receptor M1 (Homo sapiens), sequence (P11229 whole entry, looked up): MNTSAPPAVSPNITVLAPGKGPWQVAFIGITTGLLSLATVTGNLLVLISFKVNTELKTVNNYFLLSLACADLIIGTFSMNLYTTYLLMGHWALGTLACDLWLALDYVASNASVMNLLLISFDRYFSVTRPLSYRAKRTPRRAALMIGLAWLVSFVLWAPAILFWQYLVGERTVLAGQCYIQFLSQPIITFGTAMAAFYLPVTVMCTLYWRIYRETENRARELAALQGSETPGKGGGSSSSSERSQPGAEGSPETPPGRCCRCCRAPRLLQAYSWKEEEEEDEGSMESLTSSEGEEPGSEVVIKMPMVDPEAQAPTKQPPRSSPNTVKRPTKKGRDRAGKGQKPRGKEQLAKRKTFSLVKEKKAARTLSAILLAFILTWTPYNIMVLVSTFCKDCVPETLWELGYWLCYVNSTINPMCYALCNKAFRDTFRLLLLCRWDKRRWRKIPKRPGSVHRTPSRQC

In the case of `O=C(Nc1ccc(C(=O)O)c(O)c1)c1ccccc1`, the Potency result in assay [1], in assay [2], in assay [3], in assay [4], in assay [5] and in [6] was “inactive” throughout. Moreover, the Potency result in [7], in [8], in assay [9], in assay [10], in assay [11] and in assay [12] was “inactive” each time. Besides, the Potency entry in assay [13], in [14], in assay [15], in [16], in assay [17] and in [18] was “inactive” each time.
As for `CC(C)COC(=O)CC(C(=O)OCC(C)C)S(=O)(=O)O` (centres undefined), the Potency result in assay [1], in assay [2], in assay [3], in assay [4], in assay [5] and in assay [6] was “inactive” throughout. The Potency entry in assay [7], in [8], in assay [19], in assay [20], in [11] and in assay [12] was “inactive” throughout. Moreover, the Potency result in assay [13], in [14], in assay [15], in assay [17] and in assay [18] was “inactive” in each case.
With `CCc1cc(SCc2sc(-c3ccc(C(F)(F)F)cc3)nc2CN2CCN(c3ccc(OC)cc3)CC2)ccc1OCC(=O)O`, the Potency in assay [1] was 54.5 µM (active); in assay [7], 36.3 µM (active); in [8], 32.4 µM (active); in [19], 12.9 µM (active). Moreover, the Potency result in assay [2], in assay [3], in assay [4], in assay [5], in assay [6] and in [12] was “inactive” throughout. Besides, the Potency entry in [17] is “inactive”.
In the case of `Cc1cc(-c2ccc(N=Nc3cc(S(=O)(=O)O)c4ccccc4c3N)c(C)c2)ccc1N=Nc1cc(S(=O)(=O)O)c2ccccc2c1N`, the Potency result in assay [1], in assay [2], in assay [3], in assay [4], in [5] and in assay [6] was “inactive” in each case. Also, the Potency result in [7], in [8], in assay [19], in assay [20], in assay [10] and in [12] was “inactive” in each case. In addition, the Potency result in [15], in [16], in [17] and in assay [18] was “inactive” in each case. The Potency in assay [11] was 7.52 µM (active).
Take `CC(=O)CC(=O)Nc1ccc(S(=O)(=O)O)cc1`: the Potency entry in assay [1], in [2], in [3], in [4], in [5] and in assay [6] was “inactive” in each case. The Potency entry in assay [7], in assay [8], in assay [9], in assay [20], in assay [10] and in assay [11] was “inactive” throughout. In addition, the Potency result in [12], in assay [13], in assay [14], in [15], in assay [16] and in assay [17] was “inactive” each time. Moreover, the Potency entry in assay [18] was “inactive”.
Regarding `CCCCN1C(=O)[C@@H]([C@H](O)C2CCCCC2)NC(=O)C12CCN(Cc1ccc(Oc3ccc(C(=O)O)cc3)cc1)CC2`, the Potency result in assay [1], in assay [2], in assay [3], in [4], in assay [5] and in assay [6] was “inactive” in each case. The Potency entry in [7], in assay [8], in [11] and in assay [18] was “inactive” each time. Besides, in assay [10], the Potency is 24.5 µM (active).
With `Clc1cccc(Cl)n1`, the Potency entry in assay [1], in assay [2], in assay [3], in [4], in [5] and in [6] was “inactive” throughout. Besides, the Potency result in assay [7], in assay [8], in assay [19], in assay [10], in assay [11] and in [12] was “inactive” each time. The Potency entry in [13], in assay [14], in assay [15], in assay [16], in assay [17] and in assay [18] was “inactive” throughout.
Consider `N#CCCCC(C#N)CCC#N` (centres undefined), for which the Potency entry in assay [1], in assay [2], in [3], in [4], in assay [5] and in [6] was “inactive” throughout. Also, the Potency entry in [7], in [8], in assay [9], in [20], in [10] and in assay [11] was “inactive” each time. The Potency entry in assay [12], in assay [13], in assay [14], in assay [15], in assay [16] and in assay [18] was “inactive” in each case.
